# High-throughput results as filed in PubChem BioAssay.
# A selection: hits, their analogues and other compounds. The true share with any hit is near 1.7%.
# H9c2 protect – myocardial damage modulation in H9c2 cells; H9c2 cardiomyocytes, H2O2 injury protection, ATPLite, 2 h; protection from H2O2 cell death, % at 20 µM; 360,000 compounds, 0.63% hits; AID 588492;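 active means compounds giving at least 50% protection of heart cells from peroxide-induced death in the single-dose screen, raw or plate-pattern-corrected value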;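 further: 0% = DMSO wells with peroxide and 100% = DMSO wells without peroxide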
# N-glyco inh – blocks N-linked glycosylation in D54 reporter cells | 360,000 compounds, 0.23% hits | reporter increase, % at 12.5 µM | AID 588692 | D54 ERlucT glycosylation luciferase reporter, 24 h; percent of 100 nM tunicamycin response;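 active means mean luciferase reporter signal, scaled so untreated is 0 and the glycosylation-blocking control 100, at or above a set limit in every replicate; inconclusive means mean reaches the limit but not every replicate does; inactive means mean below the limit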;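 further: luciferase carries N-glycosylation sites so blocking glycosylation raises the light; 0% = median of neutral control wells and 100% = median of 100 nM tunicamycin wells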
# ARNT-TACC3 inh – ARNT/TACC3 interaction disruption; Q9Y6A5; AlphaScreen His-ARNT PAS-B/GST-TACC3 binding, luminescence; TACC3 fragment carries E629A point mutation; inhibition, % at 9.99 µM; 390,000 compounds, 0.66% hits;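 active means mean inhibition of replicates at least 50% and at least half of replicates each reaching 50%; inconclusive means half or more replicates reach 50% but mean below 50%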;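 further: 0% = complete ARNT plus TACC3 wells and 100% = ARNT alone without TACC3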
# aDG glyco act – alpha-DG glycosylation activation; Pro5-aDG cells, alpha-DG glycosylation AlphaScreen (IIH6); 0% Pro5, 100% B10-LARGE cell signal; activation, % at 10 µM; 360,000 compounds, 0.22% hits; AID 624168;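 active means activation of at least 8% versus controls, or a plate z-score of at least 8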;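 further: Pro5 are CHO cells carrying HIG-tagged alpha-DG that lacks glycosylation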
# Vif imaging – blocks HIV Vif function | HEK293T cells, Vif self-association by quenched fluorescence, imaging, 24 h | inhibition, % at 7.49 µM | 340,000 compounds, 0.35% hits | AID 602346; in the data active means inhibition above about 50%, passing the limit was not always enough; inconclusive means no clear call, values can overlap the other calls; inactive means below about 31%
# * hit, by the source's call; ? = inconclusive; nt = no result shown.
SMILES,H9c2 protect,N-glyco inh,ARNT-TACC3 inh,aDG glyco act,Vif imaging
C[C@H](CO)N1C[C@H](C)[C@H](CN(C)Cc2cccc(C(F)(F)F)c2)OCc2cn(nn2)CCCC1=O,nt,nt,-1.4,nt,nt
C[C@H]1CN([C@@H](C)CO)S(=O)(=O)c2ccc(/C=C/c3ccccc3)cc2O[C@H]1CN(C)C(=O)C1CC1,nt,nt,12.0,nt,nt
O=C(c1cc(COc2ccc3ncccc3c2)on1)N1CCCC(O)C1 (configuration not stated),-8.0,-1.3,-2.8,1.2,-5.1
Cc1nc2ccccc2c(=O)[nH]1,68.7*,2.8,-4.0,0.0,-0.7
O=C(C[C@@H]1CC[C@H]2[C@@H](COC[C@H](O)CN2Cc2ccncc2)O1)NCC1CC1,nt,nt,0.1,nt,nt
C/C(=N/NC(=O)c1cccs1)c1cccc(NC(=O)C2CC2)c1,58.0*,3.1,-0.9,0.0,-8.3
CS(=O)(=O)c1ncc(Cl)c(C(=O)Nc2ccc(OC(F)F)cc2)n1,-16.2,-14.8,9.0,-0.3,53.8*
CCCNC(=O)N1[C@H](CO)[C@@H]2c3ccccc3N(C(=O)Nc3cccc(F)c3)C[C@@H]21,nt,nt,-3.3,nt,nt
O=C(C[C@@H]1C=C[C@H](NC(=O)Nc2ccc(F)cc2)[C@@H](CO)O1)NCCN1CCCC1,nt,nt,-11.1,nt,nt
Cc1ccccc1-c1cnc2c(c1)C(=O)N([C@@H](C)CO)C[C@@H](C)[C@@H](CN(C)Cc1cccnc1)O2,nt,nt,-4.0,nt,nt
CCCNC(=O)N1[C@@H]2c3ccc(-c4cccc(OC)c4)c(=O)n3C[C@H]1[C@H](CO)[C@H]2C(=O)NCC,nt,nt,-1.9,nt,nt
O=C(C[C@H]1C[C@H]2c3cc(NC(=O)C4CCC4)ccc3O[C@H]2[C@H](CO)O1)NCc1cccc(F)c1,nt,nt,0.0,nt,nt
COC(=O)c1ccc(SC2CCCCC2)c([N+](=O)[O-])c1,-7.0,-3.8,nt,-0.3,125.0*
Cc1cccc2c1-c1sc(C(=O)N3CCCCC3)cc1CO2,-14.5,-2.7,4.8,0.2,-8.4
Cc1ccc(CNC(=O)c2cc3c(=O)n(C)c4ccccc4c3n2C)cc1,-34.5,4.1,nt,-0.2,5.9
CC1(C)SC2C(C(=O)O)N=C(Cc3ccccc3)N2C1C(=O)O (configuration not stated),4.9,0.1,70.6*,-0.2,-17.7
CCCNc1nc2ccccc2n2c(C)nnc12,5.5,40.1*,-0.3,-0.1,-4.6
O=C(Nc1ccc(S(=O)(=O)Nc2ncccn2)cc1)C1CC(=O)N(c2ccc(Cl)cc2)C1 (configuration not stated),-2.1,1.0,-2.7,-0.2,56.3*
CN1c2ccc(-c3ccc(F)cc3)cc2[C@@H]2[C@@H](CCN2C(=O)C2CCOCC2)[C@@H]1CO,nt,nt,8.6,nt,nt
O=C(NCC(=O)N(Cc1cccs1)C(C(=O)NC1CCCCC1)c1ccncc1)c1ccco1 (configuration not stated),3.1,1.1,nt,0.5,5.7
c1ccc2c(c1)CCN(c1nc3ccccc3n3cnnc13)C2,58.5*,0.2,-15.4,0.2,-5.8
CCCN(CC(=O)Nc1ccc(F)c(F)c1F)C(=O)CCc1nc2ccccc2c(=O)[nH]1,67.5*,-1.1,-28.0,0.0,-2.1
CCN(CC(=O)NC(C)C)Cc1nc2sc3c(c2c(=O)[nH]1)CCC3,63.8*,2.9,-4.3,0.4,-8.0
CCCNC(=O)c1cc(-c2ccco2)on1,-5.2,81.2*,-2.7,-0.5,-5.3
Cc1ccc(-c2csc3nc[nH]c(=S)c23)cc1,42.7,-5.3,28.2,1.4,1.7
SMILES,H9c2 protect,N-glyco inh,ARNT-TACC3 inh,aDG glyco act,Vif imaging
C[C@@H]1CN([C@@H](C)CO)C(=O)c2cccc(NC(=O)C3CCCCC3)c2O[C@@H]1CN(C)S(C)(=O)=O,nt,nt,-0.9,nt,nt
O=[N+]([O-])c1cc(CN2CCCC2)c2cccnc2c1O,-2.1,3.3,77.2*,0.1,9.9
CS(=O)(=O)N1CCN(C(=O)c2cc(-c3cccnc3)nc3ccc(Br)cc23)CC1,28.4,0.1,33.0,-0.9,-1.1
COc1ccc(N2C(=O)CC(NNc3ncc(Cl)cc3Cl)C2=O)cc1 (configuration not stated),-2.7,0.5,68.1*,-0.2,0.1
S=C(Nc1ccc2nsnc2c1)N1CCCCC1,-3.1,-0.3,29.3*,5.1,-4.6
COC(=O)/C=C/c1ccc(OC(=O)OC)c(OC(=O)OC)c1,61.9*,0.2,3.7,0.2,-0.7
S=c1nc(Cc2ccccc2)[nH]c2ccccc12,9.2,6.0,nt,0.1,68.0*
